Data: the supplement of paper PMC10338343
± gives the standard deviation.

Test system: MILI (PIWIL2) piRISC loaded with L1MC piRNA (26 nt)
Assay: pre-steady-state target cleavage rate (min^-1); guide: L1MC piRNA 5'p-UAACUAAAUACUAUGCAAGCUGUAGG; MIWI and MILI are mouse PIWI proteins and EfPiwi is from a freshwater sponge; tags in brackets are library labels; higher = faster piRNA-guided slicing of the target
Conditions: auxiliary factor: 500 nM mouse GTSF1
How it was run: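 Using HEPES–potassium acetate buffer at 33 °C, 1 nM active affinity-purified piRISC with a single synthetic guide was mixed with 0.1 nM transcribed, DNA-blocked target RNA library for 0–8 or 0–960 min, with or without 500 nM GTSF1 partner protein. Uncleaved targets were sequenced and normalised to depth and to weakly complementary targets, and three trials were pooled with k3 capped at 0.0001 min^-1. A burst-and-steady-state fit gave the pre-steady-state cleavage rate.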

Row | Sequence | pre-steady-state target cleavage rate
1 | UCCUGGAUGUGCUUGCAUAGUAAUAAGUUA | 0.0448 ± 0.016
2 | UCCUGGUACACGUUGCAUAGUAUUUUCAAA | 0.02 ± 0.011
3 | UCCUGGAUGUCGUUGCAUAGUAUUUAGAUUA | 0.0205 ± 0.0091
4 | UCCUGGUACAGCUUGCAUAGUAUUUAUUA | 0.042 ± 0.016
5 | UCCUGCUACAGCUUGCAUAGUAAUUUGUUA | 0.245 ± 0.053
6 | UCCUGGAUGUCGAAGCUUAGUAUUUAGUUA | 0.00685 ± 0.0029
7 | UCCUGCUACAGCUUGCAUAGAUUUUAGUUA | 0.0475 ± 0.0083
8 | UCCUGGUACAGCUUGCAUAGUUUAUAGUUA | 0.0525 ± 0.018
9 | UCCUGGAUGAGCUUGCAUAUAUUUAGUUA | 0.00951 ± 0.0043
10 | UCCUGGAUCAGCUUGCUUAGUAUUUUCAAA | 0.0126 ± 0.0057
11 | UCCUGGAACAGCUACCAUAGUAUUUAGAAA | 0.0138 ± 0.0052
12 | UCCUGCUACAGCAUGCAUAGUAUUUACAAA | 0.146 ± 0.043
13 | UCCUGGAUGUCCAUGCAUAGUAAUUAGUUA | 0.0249 ± 0.0072
14 | UCCUGGAUCAGCUUGCUAAGUAUUUAGAAA | 0.0172 ± 0.006
15 | UCCUCCUACAGCUUGCUAUGUAUUUACAAA | 0.00653 ± 0.0036
16 | UCCUGGAUCAGCUUGCAUAGUAUAAUGAAA | 0.0691 ± 0.022
17 | UCCUGGAUGUCCUUGCUUAGUAUUUACUUA | 0.0556 ± 0.015
18 | UCCUGGUACAGCUUGCAUAGAUAUUAGUUA | 0.0155 ± 0.005

Row | Sequence | pre-steady-state target cleavage rate
19 | UCCUGCUACAGCUUGCUUAGUAUUUACAAA | 0.0114 ± 0.0054
20 | UCCUGCUACUGCUUGCAUAGUAUUUACUUA | 0.082 ± 0.014
21 | UCCUGGAUGAGCUUGCAUAGAAUUUUGUUA | 0.0139 ± 0.0063
22 | UCCUGGAUGUCGAACCAUAGUAUUAUCAAA [g7:g15:cont:t1A] | < 0.0001
23 | UCCUGGAUCAGCUUGCAAUGUAUUUUCAAA | 0.00576 ± 0.0035
24 | UCCUGGAUCAGCUUGCAUAGAAUUUUGUUA | 0.038 ± 0.012
25 | UCCUCCUACAGCUUGGUAAGUAUUUAGUAA | 0.155 ± 0.025
26 | UCCUCCUACAGCUUGCAUUCUAUUUAGAAA | 0.0122 ± 0.0056
27 | UCCUGGAACAGCUUGCAUAGUAAUAAGUUA | 0.103 ± 0.018
28 | UCCUGGAUCAGCUUGCAUAGAAUUAAGUUA | 0.0383 ± 0.011
29 | UCCUGGAACAGCAUGCAUAGUAUUUACUUA | 0.221 ± 0.034
30 | UCCUGGAUGAGCUUGCAUAGUAUUUUCUUA | 0.0122 ± 0.0069
31 | UCCUGGAUCUCGUUGCAUAGUAUUUUCAAA | 0.0482 ± 0.013
32 | UCCUGCUACAGCUUGCAAUGUAUUUACAAA | 0.0477 ± 0.014
33 | UCCUGGAUGAGCUUGCAUACUAUUAAGUUA | 0.00607 ± 0.0038
34 | UCCUGGAUGUCGAAGCAUAGUCUUUAGUUA | 0.0102 ± 0.0051
35 | UCCUGGUACAGCUUGCUAAGUAUUUAGUAA | 0.036 ± 0.012

Same assay, conditions: auxiliary factor: none (no GTSF1)

Row | Sequence | pre-steady-state target cleavage rate
36 | UCCUGGAUGUCGAACGUAUGUAUUUCGUUA | < 0.0001
37 | UCCUGGAUGUCGAACGAGUAGUAUUUAGUUA | < 0.0001
38 | UCCUGGAUCAGCUUGCAUAGGUAUUUAGUUA | 0.00357 ± 0.0027
39 | UCCUGGAUGAGCUUGCAUACAUUUUAGUUA | 0.00358 ± 0.0026
40 | UCCUGGAUGUCGAACCAUAGUUUUUAGUAA | < 0.0001
